NPSR antagonist: neuropeptide S receptor (human) antagonism, cAMP | CHO-NPSR cells, cAMP TR-FRET, antagonist mode | AID 1461 | 220,000 compounds, 1% hits | Potency, µM (doses to about 38.3 µM), actives largely listed as inhibitors | Q6W5P4; also: nearly all actives have a fitted effect of over 50% in size
Tau fluor counter: counter-screen for tau fibril formation inhibitors | tau K18 P301L Alexa594 fluorescence, heparin fibrillization | Potency, µM (highest dose often 57.7 µM) | 280,000 compounds, 0.93% hits | AID 1463; also: nearly all actives have a fitted effect of over 55% in size
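Human K18 P301L tau (15 uM unlabeled plus 0.24 uM Alexa 594-labeled, final) in 100 mM sodium acetate pH 7 was mixed with compound and 20 uM heparin and incubated 6 hr at 37 C.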
Tau FP inhib: inhibitors of human tau fibril formation | P10636 | Potency, µM (highest dose often 57.7 µM), usual class: inhibitors | K18 P301L tau heparin fibrillization, Alexa594 FP, 6 h | 280,000 compounds, 0.39% hits; also: nearly all actives have a fitted effect of over 55% in size
Target sequence (P10636 561-689 P618L limits assumed): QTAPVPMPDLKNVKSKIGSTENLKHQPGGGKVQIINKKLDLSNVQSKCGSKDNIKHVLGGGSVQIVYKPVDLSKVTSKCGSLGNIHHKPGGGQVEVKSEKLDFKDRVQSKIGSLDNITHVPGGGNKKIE
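K18 P301L tau (15 uM unlabeled/0.24 uM Alexa 594-labeled, final) + compound + heparin 20 uM final; 100 mM NaOAc pH 7; 6 hr 37 C; ThT 30 uM final added, 1 hr RT; FP ex 555/em 632 nm.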
KDM4E inh: inhibitors of human JMJD2E histone demethylase; B2RXH2; AID 2147; 230,000 compounds, 1.6% hits; Potency, µM (top dose mostly 57.1 µM), usual class: inhibitors; JMJD2E catalytic domain, FDH-coupled NADH fluorescence (FDH is formaldehyde dehydrogenase); also: nearly all actives have a fitted effect of over 50% in size
Target sequence (B2RXH2 1-337 limits assumed): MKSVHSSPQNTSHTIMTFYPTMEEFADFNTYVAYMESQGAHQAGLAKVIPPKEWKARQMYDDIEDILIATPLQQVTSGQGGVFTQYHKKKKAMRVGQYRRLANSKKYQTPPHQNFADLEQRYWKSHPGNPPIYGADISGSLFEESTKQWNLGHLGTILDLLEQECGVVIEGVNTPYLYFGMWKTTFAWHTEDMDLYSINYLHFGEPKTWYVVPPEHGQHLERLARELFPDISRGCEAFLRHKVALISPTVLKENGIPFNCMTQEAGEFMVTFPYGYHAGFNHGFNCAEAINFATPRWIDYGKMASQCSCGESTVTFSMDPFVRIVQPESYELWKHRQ
PNC assembly inh: perinucleolar compartment assembly inhibition. activity change (PNC), negative = inhibition, % at 10 µM. PC3M PTB-GFP, PNC prevalence imaging, 16 h; stronger effect = lower value. 140,000 compounds, 3.1% hits;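 active = readout at or below -70, meaning at least 70% loss of cells showing the perinucleolar compartment, a nuclear body marking cancer cells; inconclusive = readout between -30 and a set limit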
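Compounds are pinned in duplicate onto adhered PC3M cells stably expressing GFP-tagged PTB and incubated 16 h at 37 C. Cells are then fixed, nuclei stained with Hoechst, and PNC-positive cells counted.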
Tau ThT inhib: blocks human tau fibril formation measured by thioflavin T | 270,000 compounds, 2.1% hits | recombinant tau K18 P301L (four-repeat tau fragment), heparin-induced fibrillization, ThT fluorescence | P10636 | Potency, µM (top dose mostly 57.4 µM), usual class: inhibitors; also: nearly all actives have a fitted effect of over 55% in size
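K18 P301L tau (15 uM + 0.24 uM Alexa 594-tagged), heparin 20 uM, NaOAc pH 7, 6 h 37 C; ThT 30 uM, 1 h RT, ex 450/em 510 nm.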
Numbers stand for hits; – = inactive; ? = inconclusive; · = not tested or not shown; [ ] = another dose, or the depositor's remark. Rows were chosen to be rich in hits. Some 5.1% of all compounds tested hit in one or more screens of this group. Unless noted, calls follow the shape of the dose curve; as a rule, active = well fitted curve in the direction sought with a large enough effect; inconclusive = small, poorly fitted or top-dose-only effect, or another doubt; inactive = no such curve, though single readings can be large; an effect the other way counts as inactive or inconclusive.

SMILES	NPSR antagonist	Tau fluor counter	Tau FP inhib	KDM4E inh	PNC assembly inh	Tau ThT inhib
O=C(Oc1ccc2ccccc2c1)c1cncc(Br)c1	–	–	–	–	–	–
CC(C)OC(=O)c1c2c(n3ccccc13)C(=O)c1ccccc1C2=O	–	?	–	–	?	11µM
O=[N+]([O-])c1ccc(/C=N/Nc2ccc3ccccc3c2)o1	–	3.55µM[quencher]	?	–	?	3.16µM
CCN1C(c2ccccc2)=C(c2ccccc2)S/C1=C/C=C1\SC(=S)N(C)C1=O	–	3.2µM[fluorescent]	–	–	–	?
CN(Cc1ccco1)C(=O)C(Cc1ccccc1)NS(=O)(=O)c1ccc2c(c1)CCC(=O)N2 (stereo not given)	–	–	–	–	-81.1	?
N#CC1=C(N)N=C(SCc2cccc3ccccc23)C(C(N)=O)C12CCCCC2 (stereo not given)	–	?	–	–	–	20µM
Cc1cc(Nc2sc(C(=O)c3ccc(F)cc3)c(N)c2C(=O)Nc2ccc(F)cc2)ccc1Cl	·	10µM[quencher]	–	·	·	20µM
N/C(CN1CCCC1=O)=N\OC(=O)c1ccccc1Cl	–	–	–	–	-87	–
C=CCNC(=S)Nc1ccc(Br)cc1F	–	–	–	–	-87.8	–
COc1cccc2c1Oc1ncccc1N(c1ccc(C(=O)NCc3ccccc3Cl)s1)C2	·	–	–	·	·	–
O=C(/C=C/c1ccccc1)NC(=S)NNC(=O)c1cnccn1	–	–	–	8.9µM	·	·
CCOC(=O)c1c(-c2ccc(C)cc2)csc1NC(=O)c1cc(=O)c2cc(C)cc(C)c2o1	·	–	–	·	·	–
COc1ccccc1C(=O)N(Cc1nc(-c2cccc(C)c2)no1)C(C)C	·	–	–	·	·	–
CCN1CCN(c2cc(C)c3cc(NC(=O)/C=C/c4ccc(C)cc4)ccc3n2)CC1	·	14µM[quencher]	–	·	·	4.5µM
N#CC1=C2SCN(C3CCCCC3)CN2C(=O)CC1c1ccc(Cl)cc1 (stereo not given)	·	–	?	·	·	28µM
CCNC(=S)N(CCc1c(C)[nH]c2ccc(C)cc12)Cc1cc(OC)c(OC)c(OC)c1	–	?	?	–	–	?
Cc1[nH]c2ccccc2c1C(=O)COC(=O)Cn1c(C(F)(F)F)nc2ccccc21	–	–	–	–	-105.2	–
Oc1cc2c(cc1O)[C@@H]1c3ccc(O)c(O)c3OC[C@]1(O)C2	·	?	?	14µM	·	14µM
COc1ccc(Nc2nnc(SC(C(=O)Nc3cc(C)ccc3C)c3ccccc3)s2)cc1 (stereo not given)	–	?	?	–	·	–
S=C(Nc1ccc(Cl)c(Cl)c1)NC1CCN(Cc2ccccc2)CC1	–	?	25.1µM	–	–	–
COc1ccc(/C=N/N=C2/CC(C)(C)Cc3n[nH]c(=O)cc32)cc1	–	–	–	31.6µM	·	?
O=C(/C=C\c1ccccc1)NC1CC(=O)N(c2ccccc2)C1 (stereo not given)	·	–	?	·	·	–
O=C(Nc1ccc(Cl)cn1)c1ccc(-c2cc(Cl)ccc2Cl)o1	?	?	?	–	–	7.9µM
COc1ccccc1C(=O)Nc1cccc(N(C)S(C)(=O)=O)c1	–	–	–	?	-100	–
COc1ccc(NC(=O)C2CCN(S(=O)(=O)c3ccc4c(c3)CCCC(=O)N4)CC2)cc1OC	·	–	–	·	·	–
SMILES	NPSR antagonist	Tau fluor counter	Tau FP inhib	KDM4E inh	PNC assembly inh	Tau ThT inhib
Cc1cc(-c2ccccc2)n(-c2cc(N/N=C/c3ccccc3O)ncn2)n1	–	?	?	?	-90.6	–
COc1ccccc1Nc1nn2c(=O)c3ccc(C(=O)NCCC4=CCCCC4)cc3nc2s1	·	–	–	·	·	?
COCCn1c(SCC#N)nnc1-c1ccc(OC)cc1	–	–	–	–	-100.0	–
O=C(COc1ccccc1)NCC(=O)N/N=C/c1ccco1	–	–	–	–	-121	–
CC(=O)Nc1nc2c(c3c1c(=O)oc1ccccc13)CCCC2	–	–	–	?	?	–
Cc1cc(N2CCN(C)CC2)nc2ccc(NC(=S)N3CCCCC3)cc12	–	?	–	?	·	?
O=c1oc2ccccc2c2c1C(c1ccc(Cl)cc1)Nc1ccc3ccccc3c1-2 (stereo not given)	?	–	–	?	–	–
CCCN1CCN(c2ncnc3sc(C(=O)Nc4c(C)cc(C)cc4C)c(C)c23)CC1	·	–	–	·	·	–
CC1(C)CC(NC(=O)CC2CCCCC2)CC(C)(C)N1	–	–	–	–	–	–
